Most compounds without a hit are left out; they make up all but 19% or so of the library.
DT40 TDP1 no CPT – qHTS for Inhibitors of human tyrosyl-DNA phosphodiesterase 1 (TDP1): qHTS in cells in absence of CPT | DT40 Tdp1-/- hTDP1 cells, no CPT, ATP luminescence, 48 h | Potency, µM (series often up to 46.2 µM), for inactives: at the top dose activity change, negative = growth inhibition, actives largely listed as inhibitors | actives 15% (n = 420,000) | AID 686978, 2013; further: potency means the concentration at half of the fitted maximal effect; on the % scale 0 is the no-effect control and ±100 the full control effect; nearly all actives have a fitted effect of over 55% in size
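Chicken DT40 Tdp1-/- cells stably complemented with human TDP1 were seeded at 400 cells/well with DMSO in place of 20 nM camptothecin. After compound pinning, cells grew at least 48 hr at 37 °C; viability read by CellTiter-Glo luminescence.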
S-ASM inh – human S-ASM enzyme inhibition | P17405 | placental ASM, HMU-PC fluorogenic substrate, 60 min | actives 0.006% (n = 340,000) | Potency, µM (titrated, usually from 57.5 µM), inactives show top-dose activity change, negative = inhibition, most hits filed as inhibitors; further: potency means the concentration at half of the fitted maximal effect
Target sequence (P17405 47-631 limits assumed): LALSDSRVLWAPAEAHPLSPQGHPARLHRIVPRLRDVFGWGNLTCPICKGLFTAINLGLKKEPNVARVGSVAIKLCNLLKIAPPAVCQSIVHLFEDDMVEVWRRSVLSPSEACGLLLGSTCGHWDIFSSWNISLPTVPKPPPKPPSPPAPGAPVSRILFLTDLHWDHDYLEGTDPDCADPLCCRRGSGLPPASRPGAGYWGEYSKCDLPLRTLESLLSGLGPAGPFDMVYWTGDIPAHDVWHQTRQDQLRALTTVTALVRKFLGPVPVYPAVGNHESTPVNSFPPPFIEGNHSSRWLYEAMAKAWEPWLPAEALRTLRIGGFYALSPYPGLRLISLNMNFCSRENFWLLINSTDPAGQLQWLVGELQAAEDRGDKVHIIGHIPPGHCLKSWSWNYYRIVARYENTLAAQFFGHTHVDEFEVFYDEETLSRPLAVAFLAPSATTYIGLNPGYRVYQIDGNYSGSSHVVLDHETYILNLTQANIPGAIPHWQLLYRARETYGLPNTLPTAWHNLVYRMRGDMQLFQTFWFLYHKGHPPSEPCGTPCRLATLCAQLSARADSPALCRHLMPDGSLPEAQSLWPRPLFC
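Human placenta-derived ASM enzyme was preincubated with compound for 10 minutes at room temperature, then given fluorogenic substrate HMU-PC0 (9 uM final) for 60 minutes at 37 °C; a pH 10 stop preceded fluorescence reading at Ex 386/Em 447 nm.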
DT40 TDP1 CPT – DT40-hTDP1 cell growth loss with CPT; chicken DT40 Tdp1-/-;hTDP1 cells + 20 nM CPT, ATP luminescence, 48 h; Potency, µM (titrated, usually from 46.2 µM), without a hit: at the highest dose activity change, negative = growth inhibition, usual class: inhibitors; actives 12% (n = 420,000); further: potency means the concentration at half of the fitted maximal effect; on the % scale 0 is the no-effect control and ±100 the full control effect; nearly all actives have a fitted effect of over 55% in size
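Chicken DT40 Tdp1-/- cells complemented with human TDP1, 400 cells/well, exposed to compounds plus 20 nM camptothecin for at least 48 h at 37 C; viability read as ATP content by CellTiter-Glo luminescence.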
IL-1B inflam inh – inhibitors of inflammasome signaling (IL-1 beta secretion); THP-1 LPS/ATP IL-1B secretion, AlphaLISA, 16 h; active compounds read low; activity change, % at 57.5 µM; actives 4.7% (n = 360,000); in the data active means activity change below about -50%; inconclusive means mostly about -30% to -49%; further: on the % scale 0 is the no-effect control and ±100 the full control effect
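THP-1 cells pretreated 1 hr with compounds (up to 57.5 uM final), then stimulated with LPS (250 ng/mL final) plus ATP (1.25 mM final); secreted IL-1B measured by AlphaLISA after 16 hr, decreased signal indicating inhibition.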
HepG2 viability – counter-screen for TGF-b inhibitors: cytotoxicity in HepG2 cells; Potency, µM (highest dose often 46.1 µM), for the others: at the highest dose activity change, negative = cytotoxicity, hits mostly cytotoxic; actives 0.76% (n = 410,000); HepG2 CAGA-GFP viability, ATP luminescence, 18 h; further: potency means the concentration at half of the fitted maximal effect
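HepG2 CAGA-GFP cells (1000/well, DMEM with 1% FBS) received compound, then TGF-beta at 500 pg/mL final, and were incubated 18 hours at 37 degrees C. Viability was read by CellTiter-Glo luminescence. Media-only wells were set as complete cell-killing and DMSO as no toxicity.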
TGFb inhibitor – TGF-b pathway inhibition | Potency, µM (top dose mostly 46.1 µM), inactives show at the top dose activity, negative = inhibition, usual class: inhibitors | actives 1.2% (n = 410,000) | HepG2 CAGA-GFP TGF-b/SMAD3 reporter, GFP fluorescence, 18 h; TGF-beta stimulated, 500 pg/mL final; further: potency means the concentration at half of the fitted maximal effect; on the % scale 0 is the no-effect control and ±100 the full control effect; nearly all actives have a fitted effect of over 65% in size
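Inhibition of TGF-beta-driven CAGA-GFP reporter expression in HEPG2 cells is measured by cellular GFP fluorescence after 18 h stimulation with 500 pg/mL recombinant TGF-beta in 1% FBS medium at 37 degrees C.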
* marks the source's active call; other numbers are inactive results; ? = inconclusive; nt = no result shown. Unless noted, the call rests on the fitted dose curve; in most records, active means well fitted curve in the direction sought with a large enough effect; inconclusive means small, poorly fitted or top-dose-only effect, or another doubt; inactive means no such curve, though single readings can be large; an effect the other way counts as inactive or inconclusive.

SMILES	DT40 TDP1 no CPT	S-ASM inh	DT40 TDP1 CPT	IL-1B inflam inh	HepG2 viability	TGFb inhibitor
CCCCCn1c(SCCOCC)nc2c1c(=O)[nH]c(=O)n2C	?	-7.3%	?	2.4	-7.7%	-0.1%
CCCCN(CCCNC(=O)c1cc(Nc2cccc(SC)c2)nc2ccccc12)Cc1ccccc1	4.11µM*	nt	6.51µM*	nt	12.6µM*	15.8µM*
O=C(CSc1nnc(-c2ccc(Cl)cc2)n1-c1ccc(Cl)cc1)N/N=C/c1ccco1	?	-4.8%	20.6µM*	0.0	-60.3%	?
COCCCNC(=O)CN1C(=O)COc2ccc(S(=O)(=O)N3CC(C)CC(C)C3)cc21 (stereo unspecified)	15.5%	0.8%	-7.9%	?	2.9%	2.1%
CCOc1ccc(NC(=O)CSc2nc3c(c(=O)n2C)SC(C)C3)cc1 (stereo unspecified)	?	-3.1%	16.4µM*	18.2	-20.5%	-19.6%
O=C(Cn1cnc2c(nnn2Cc2ccccc2)c1=O)N1CCN(c2ccccc2)CC1	23.1µM*	4.9%	?	-17.5	-5.7%	1.2%
CCOC(=O)C1CCN(C(=O)C(C)N(c2ccc(Oc3ccccc3)cc2)S(C)(=O)=O)CC1 (stereo unspecified)	9.2µM*	-2.0%	11.6µM*	12.3	-0.9%	?
Cc1cc(-c2ccc(C)c(S(=O)(=O)N(C)c3ccc(C)c(C)c3)c2)on1	?	nt	?	nt	-27.2%	-23.2%
COc1ccc(Br)cc1C1Sc2ccccc2NC2=C1C(=O)c1ccccc12 (stereo unspecified)	13µM*	nt	?	nt	-29.5%	-4.0%
C[C@H](O)[C@@H]1CN2CCc3c([nH]c4ccccc34)[C@@H]2C[C@@H]1N(C)C(=S)NCCc1ccccc1	?	nt	?	-9.5	-51.8%	?
CC(=O)c1ccccc1OCC(O)Cn1ccnc1 (stereo unspecified)	13.1%	4.2%	1.7%	25.9	4.1%	1.5%
COC(=O)C1=C(C)N(Cc2ccccc2)C(=NCCN2CCOCC2)N[C@H]1CCc1ccccc1	23.1µM*	7.8%	?	-18.3	-7.3%	-2.5%
COc1ccc(N(C(=O)C2CCCCC2)S(=O)(=O)c2cccc3cccnc23)cc1	-24.2%	-3.6%	15.2%	-51.9*	-5.5%	0.0%
O=C(COC(=O)c1cccc(O)c1)Nc1ccc(S(=O)(=O)N2CCOCC2)cc1	10.2%	-3.1%	-4.5%	?	4.7%	-0.4%
COc1ccc(CN2CCN(Cc3csc(C(C)=O)c3)CC2CCO)c(C)c1C (stereo unspecified)	10.3µM*	-1.3%	-10.1%	-16.0	-39.2%	-27.7%
COc1ccc(CN2CCN(C3CCSCC3)CC2CCO)c(C)c1C (stereo unspecified)	16.4µM*	4.1%	18.4µM*	-4.4	-14.0%	3.5%
CCn1c(C2CC(=O)N(c3ccc(C)c(C)c3)C2)nc2ccccc21 (stereo unspecified)	18.4µM*	2.9%	?	-15.5	-33.7%	-29.3%
CCN1CCN(C(c2ccc(C(F)(F)F)cc2)c2ccc3cccnc3c2O)CC1 (stereo unspecified)	16.4µM*	-2.0%	?	-74.3*	-23.7%	?
CC1=CC2C(C3C=CC2(C)C(=O)C3(C)O)C(C)(O)C1=O (stereo unspecified)	12.2%	2.1%	19.2%	4.2	-1.1%	10.3%
COc1ccc(N2CCN(CCCn3cnc4c(SC)ncnc43)CC2)cc1	?	nt	?	28.4	-27.2%	-27.4%
Cc1ccc(NC(=O)/C(C#N)=C/c2ccccc2Cl)cc1C	25.9µM*	nt	25.9µM*	nt	-43.7%	-8.8%
CC(=O)N1c2ccc(S(=O)(=O)N3CCC(C(=O)NC4CCCCC4)CC3)cc2CC1C (stereo unspecified)	10.1%	-0.4%	-15.7%	69.7	1.5%	-4.6%
COc1ccc2[nH]cc(C=O)c2c1	-10.3%	3.0%	-6.9%	-7.5	-12.9%	12.3%
CCOc1ccc(CCNC(=O)CN2C(=O)c3cccnc3Oc3ccc(C)cc32)cc1OCC	?	-1.0%	20.6µM*	12.3	0.5%	2.3%
Oc1c(C(Nc2ccccn2)c2ccccn2)ccc2cccnc12 (stereo unspecified)	0.82µM*	-2.2%	0.82µM*	92.9	-16.0%	-19.1%
SMILES	DT40 TDP1 no CPT	S-ASM inh	DT40 TDP1 CPT	IL-1B inflam inh	HepG2 viability	TGFb inhibitor
Cc1cc(C)c2nc(-c3ccccn3)cc(C(=O)n3cccn3)c2c1	18.4µM*	6.9%	?	0.0	10.7%	-0.3%
O=C(CCC(=O)N1CCSc2ccccc21)Nc1ccc(Cl)cc1	20.6µM*	nt	14.6µM*	nt	-28.7%	-28.4%
CCOc1ccc(OCc2cccc(C(=O)O)c2)cc1	8.2µM*	5.8%	14.6µM*	8.4	-66.9%	-5.3%
COc1ccc(N=CC2CCCCC2=O)c([N+](=O)[O-])c1 (stereo unspecified)	?	-7.9%	?	-84.8*	-3.4%	7.4%
CCCNc1nc(Nc2ccc([N+](=O)[O-])cc2)nc(N2CCOCC2)n1	14.1µM*	nt	12.6µM*	nt	7.9%	13.9%
Cc1cccc(Nc2nc(N)c([N+](=O)[O-])c(N3CC(C)OC(C)C3)n2)c1 (stereo unspecified)	?	-9.1%	?	?	1.2%	0.2%
COCCn1c(SCc2ccc(Cl)cc2)nc2c1c(=O)[nH]c(=O)n2C	?	-1.5%	8.3%	15.7	-5.4%	11.0%
COc1ccc(-c2ccc(OC)c([C@H]3[C@H]4C=CC[C@@H](C)[C@@H]4C(=O)N3Cc3ccccc3)c2)cc1	14.6µM*	-18.6%	14.6µM*	41.0	-16.9%	-25.8%
COc1cccc(-c2nc(S(=O)(=O)c3ccc(C)cc3)c(N3CCCCC3)o2)c1	18.4µM*	nt	20.6µM*	nt	-29.8%	-23.8%
COc1cc(C(C)=O)ccc1OCC(=O)Nc1ccc(Cl)c(S(=O)(=O)N2CCOCC2)c1	18.4µM*	-3.1%	23.1µM*	0.0	-16.5%	-19.8%
O=C(CC1C(=O)NCCN1Cc1ccc(-c2ccccc2)cc1)NCc1ccccc1 (stereo unspecified)	?	-1.5%	?	-56.9*	-16.8%	?
O=C(Nc1ccc(C(F)(F)F)cc1)c1csc(-c2ccncc2)n1	?	-11.9%	-10.2%	?	-28.8%	-16.9%
COc1ccc2cc(C3=CCCC3(C)C(=O)O)ccc2c1 (stereo unspecified)	?	-0.1%	-13.8%	19.9	20.4%	-5.0%
O=C1Nc2ccccc2-n2nnnc2C1N1CCN(c2ccc(C(F)(F)F)cn2)CC1 (stereo unspecified)	20.6µM*	nt	16.4µM*	20.5	nt	nt
Cc1ccccc1NC(=O)CCC(=O)N/N=C/c1cc([N+](=O)[O-])ccc1O	16.4µM*	0.3%	?	22.8	-33.4%	-7.3%
